Bioassay records (PubChem)
SNCA expr inhib: reduces expression of the alpha-synuclein gene. HEK-293 SNCA-luciferase knock-in, luminescence, 24 h. 0.17% of 140,000 active. AID 1671194. Potency, µM (series often up to 57.2 µM), for the others: at the highest dose activity change, negative = inhibition, actives largely listed as inhibitors;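 further: potency means the concentration at half of the fitted maximal effect; plate controls were DMSO cells for no effect and cell-free wells for full effect; nearly all actives have a fitted effect of over 45% in size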
HEK293 viab: counter-screen for SNCA expression inhibitors: cell viability. HEK-293-SNCA-luc viability, GF-AFC fluorescence, 24 h. AID 1671193. 0.12% of 150,000 active. Potency, µM (titrated, usually from 57.1 µM), for inactives: top-dose activity change, negative = cytotoxicity, actives largely listed as cytotoxic;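 further: potency means the concentration at half of the fitted maximal effect; 0% = DMSO-treated cells and -100% = medium-only wells without cells; nearly all actives have a fitted effect of over 30% in size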
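Cytotoxicity counterscreen: after 24 h compound treatment of genome-edited SNCA-luciferase HEK-293 cells, live-cell protease substrate GF-AFC read by fluorescence after 30 min; activity scaled between DMSO (0%) and medium-only (-100%), curves Hill-fitted.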
KDM5B inh: KDM5B demethylase inhibition | Q9UGL1 | KDM5B demethylase, FDH-coupled NADH fluorescence (FDH is formaldehyde dehydrogenase) | Potency, µM (doses to about 57.7 µM), most hits filed as inhibitors | 2.6% of 220,000 active | AID 1347165; further: potency means the concentration at half of the fitted maximal effect; 0% is about no effect; nearly all actives have a fitted effect of over 70% in size
Target sequence (Q9UGL1 whole entry, looked up): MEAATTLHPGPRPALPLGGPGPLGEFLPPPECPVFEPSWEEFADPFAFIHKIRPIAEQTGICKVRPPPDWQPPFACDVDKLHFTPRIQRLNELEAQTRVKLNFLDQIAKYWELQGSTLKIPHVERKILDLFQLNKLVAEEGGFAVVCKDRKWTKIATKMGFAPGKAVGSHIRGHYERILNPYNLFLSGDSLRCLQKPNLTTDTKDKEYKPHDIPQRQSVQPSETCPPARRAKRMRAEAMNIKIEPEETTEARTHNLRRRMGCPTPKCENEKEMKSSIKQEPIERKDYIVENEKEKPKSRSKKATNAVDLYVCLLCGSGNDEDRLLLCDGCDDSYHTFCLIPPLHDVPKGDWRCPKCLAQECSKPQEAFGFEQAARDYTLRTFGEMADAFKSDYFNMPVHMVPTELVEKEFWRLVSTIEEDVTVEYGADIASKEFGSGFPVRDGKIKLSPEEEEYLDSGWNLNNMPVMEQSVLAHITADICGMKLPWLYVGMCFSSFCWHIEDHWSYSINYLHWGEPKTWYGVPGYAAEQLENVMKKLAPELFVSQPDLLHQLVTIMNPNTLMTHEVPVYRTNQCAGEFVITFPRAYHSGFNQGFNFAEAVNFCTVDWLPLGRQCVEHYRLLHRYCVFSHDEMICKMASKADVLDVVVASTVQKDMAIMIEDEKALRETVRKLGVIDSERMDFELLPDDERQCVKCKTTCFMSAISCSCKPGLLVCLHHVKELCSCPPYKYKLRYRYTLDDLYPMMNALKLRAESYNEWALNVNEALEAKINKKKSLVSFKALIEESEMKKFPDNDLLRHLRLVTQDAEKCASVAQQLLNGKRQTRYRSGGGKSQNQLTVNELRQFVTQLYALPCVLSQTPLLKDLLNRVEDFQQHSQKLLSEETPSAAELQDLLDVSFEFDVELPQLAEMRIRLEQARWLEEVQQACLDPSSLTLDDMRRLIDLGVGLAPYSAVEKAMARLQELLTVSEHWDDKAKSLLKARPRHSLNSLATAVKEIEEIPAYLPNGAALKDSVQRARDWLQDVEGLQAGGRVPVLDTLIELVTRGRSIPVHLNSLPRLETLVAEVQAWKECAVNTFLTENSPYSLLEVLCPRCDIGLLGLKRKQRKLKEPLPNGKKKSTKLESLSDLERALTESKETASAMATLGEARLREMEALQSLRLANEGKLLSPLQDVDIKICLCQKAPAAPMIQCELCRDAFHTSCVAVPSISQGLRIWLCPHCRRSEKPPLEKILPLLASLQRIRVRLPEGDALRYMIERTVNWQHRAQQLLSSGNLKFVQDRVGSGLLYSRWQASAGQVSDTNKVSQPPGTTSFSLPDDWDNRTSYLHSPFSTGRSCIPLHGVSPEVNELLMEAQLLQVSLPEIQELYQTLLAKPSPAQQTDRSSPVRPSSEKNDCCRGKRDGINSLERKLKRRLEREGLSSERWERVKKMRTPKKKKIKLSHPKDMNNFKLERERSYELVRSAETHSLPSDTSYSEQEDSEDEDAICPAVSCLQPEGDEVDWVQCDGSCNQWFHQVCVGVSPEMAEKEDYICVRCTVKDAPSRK
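Measured: NADH fluorescence change, 30 min, RT. System: KDM5BΔAP 200 nM final, H3K4me3 peptide, α-KG, Fe(II), ascorbate, NAD⁺ plus FDH, pH 7.5 HEPES. Compounds: titrated, 10 min pre-incubation with enzyme.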
IP6K1 inhibitor: inhibitors of human IP6K1; AID 1645851; IP6K1 kinase, ADP-Glo luminescence, 2 h; hits give low values; Q92551; activity change, % (series mostly up to about 58 µM); 0.81% of 140,000 active; in the data active means activity change below about -25%; further: on the % scale 0 is the no-effect control and ±100 the full control effect
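ADP-Glo luminescence measures ADP made by human IP6K1 during a 2 h RT reaction with ATP/IP6 (mix at 1.3 mM/130 uM); top library doses 57.5 and 19.1 uM final.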
* marks the source's active call; other numbers are inactive results; i = inactive; ? = inconclusive; nt = no result given; [ ] = another dose, or the depositor's remark. Most compounds without a hit are left out; they make up all but 2.8% or so of the library. Unless noted, the call rests on the fitted dose curve; in most records, active means well fitted curve in the direction sought with a large enough effect; inconclusive means small, poorly fitted or top-dose-only effect, or another doubt; inactive means no such curve, though single readings can be large; an effect the other way counts as inactive or inconclusive.

SMILES	SNCA expr inhib	HEK293 viab	KDM5B inh	IP6K1 inhibitor
Cc1ccc(-c2nnc(SCc3cccc(C#N)c3)o2)cc1	13.9%	-5.8%	i	-2.5
Cn1ccc(NC(=O)C2(C)CCc3cnc(NCc4ccccc4)nc32)n1 (configuration not stated)	-1.2%[87.6 µM]	-6.6%[87.6 µM]	35.5µM*	-2.6
COc1ccc(CC(=O)N2CC[C@@H](CC(=O)O)[C@@H](CC3=NCCc4cc(OC)c(OC)cc43)C2)cc1	6.1%	5.9%	31.6µM*	15.4
Cn1nccc1C(=O)NCC1Cn2cccc2CN1Cc1ccccc1 (configuration not stated)	15.2%	-1.7%	22.4µM*	-2.9
Cc1cc(N2CCN(c3cccc(C)c3C)CC2)n2nc(-c3ccco3)nc2n1	nt	nt	i	nt
CC(C)c1ccc([S+](=O)([O-])c2nnn3c2nc(NCc2ccncc2)c2ccccc23)cc1	?	-9.7%	79.4µM*	-1.7
O=C(NCC1CC1)c1cc2n(n1)CC(c1ccc3c(c1)OCO3)OC2 (configuration not stated)	0.5%	-4.4%	i	11.1
O=C(CCn1ccn2nc3c(c2c1=O)CCCC3)Nc1ccccc1Br	36.6%	-5.2%	i	10.9
Cc1cnc(CC2CCCN(C(=O)C3CC3)C2)n1C(C)C (configuration not stated)	-13.7%	9.1%	i	-14.1
CN(C)c1ccc(C(=O)C(=O)c2ccccc2)cc1	nt	nt	i	nt
CNC(=O)[C@H]1C[C@H](Oc2cccnc2)CN1S(=O)(=O)c1ccc(F)cc1	-6.5%	-17.6%	i	14.1
CCCOc1nccnc1NC1CCN(C(=O)NCc2ccco2)CC1	-11.7%	-1.5%	25.1µM*	-3.2
COc1ccc(-c2ccc(C(=O)N3CCC(NC(C)=O)CC3)cc2)nn1	nt	nt	nt	-3.7
COc1cccc(Oc2coc3cc(OCc4ccc(F)cc4)ccc3c2=O)c1	nt	nt	i	nt
COc1ccc(-c2nc(C(=O)N3CCN(c4ncccn4)CC3)n3ccccc23)cc1	10.2%	-4.0%	31.6µM*	11.9
CN(C)C[C@@H]1CN(Cc2ccccn2)C[C@H]1NC(=O)c1ccc(Cl)cc1	-4.0%	2.0%	i	19.4
O=C(NCCC1=CCCCC1)c1noc(-c2ccc[nH]c2=O)n1	?	-3.8%	31.6µM*	-2.4
N#Cc1cccc(-c2n[nH]c3c2CC(=O)N(Cc2ccccn2)C3)c1	-0.8%[87.6 µM]	-4.8%[87.6 µM]	35.5µM*	-24.6
C#CCNC(=O)c1cc(-c2ccc(Cl)nc2)nc2c1cnn2C	3.2%	-5.1%	100µM*	-6.8
O=Cc1ccc(-c2ccc(F)cc2)cc1	38.2%[87.6 µM]	6.4%[87.6 µM]	89.1µM*	-12.0
Cc1ccc2cc(CCC(=O)N3CCN(c4ccccn4)CC3)c(=O)[nH]c2c1	28.8%	6.1%	i	8.0
Cc1ccc(C(=O)N[C@@H](Cc2ccccc2)C(=O)N2CCCOCCNC(=O)CC2)s1	4.2%	0.0%	i	-6.2
Cc1csc(NC(=O)c2ccc3c(c2)OCCN(CCC(F)(F)F)C3)n1	49.4%[87.6 µM]	-6.2%[87.6 µM]	35.5µM*	2.4
O=C(NCc1ncc(-c2ccccc2)o1)c1ccc(F)cc1	nt	nt	i	nt
COCCn1c(SCC(=O)c2cc(C)c(C)cc2C)nnc1-c1ccc(Cl)cc1	nt	nt	i	nt
SMILES	SNCA expr inhib	HEK293 viab	KDM5B inh	IP6K1 inhibitor
O=C1NC2(CCN([S+](=O)([O-])c3ccccc3)C2)COc2ccccc21 (configuration not stated)	4.0%	8.2%	i	10.1
Cn1cnc2cc(-c3ccccc3)cc(C(=O)NCc3cccnc3)c21	14.9%[87.6 µM]	-10.3%[87.6 µM]	31.6µM*	-1.5
CCOc1ccccc1CNC(=O)c1cc2n(n1)CC(c1ccc3c(c1)OCO3)OC2 (configuration not stated)	?	8.5%	31.6µM*	-15.4
CC(Oc1cccc(Cl)c1)C(=O)NCc1nnc2ccc(-c3ccccc3)nn12 (configuration not stated)	-13.2%	13.1%	?	8.1
O=C(Nc1ccc(Cl)cc1)c1nc2c(o1)CCN(Cc1cccc(F)c1F)CC2	-33.8%[87.6 µM]	-16.1%[87.6 µM]	35.5µM*	0.9
COCCN1C(=O)CO[C@H]2CN(c3ncccn3)C[C@H]21	-10.1%[87.6 µM]	-5.7%[87.6 µM]	35.5µM*	-7.4
NS(=O)(=O)CCCC(=O)N1CCC(c2ncc[nH]2)CC1	-21.8%	-3.4%	i	2.6
CC(NC(=O)CSc1ccc(C(F)(F)F)cn1)c1ccccc1 (configuration not stated)	nt	nt	i	nt
O=C1CCN(C(=O)C2(c3ccccc3)CC2)CCCOCCN1	?	-4.1%	i	-16.2
